# Compounds without any hit were thinned out: in the full panel of roughly 79,000, 15% have a hit. Activity calls are given as the source filed them. No stated cut-off is given here; in the data, active means growth inhibition above about 70%; inactive means the rest.
# Experiment: NCI Yeast Anticancer Drug Screen. Data for the rad50EPP+ strain (AID 151);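 further: 0% = growth of vehicle-treated control cultures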
# Conditions: S. cerevisiae rad50 mutant strain, at 33.0 µM, active compounds read high
# Method in brief: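 rad50EPP+ yeast treated with test compounds. Readout: growth vs vehicle control.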
row,Structure (SMILES),growth inhibition
1,CCC/C(Cl)=N\OC(=O)Nc1cccc(C(F)(F)F)c1,35% (inactive)
2,[O-][n+]1c2ccc(O)cc2nc2ccc(Cl)cc21,57% (inactive)
3,Clc1ccccc1C1OC1c1ccccc1Cl (centres undefined),20% (inactive)
4,c1ccc2c(c1)c1ncccc1c1nccnc21,69% (inactive)
5,CC(=O)Nc1ccc2c(c1)C(=Nc1ccc(C(=O)O)cc1)c1ccccc1-2,67% (inactive)
6,COc1ccc(OC)c2cc3ccccc3cc12,52% (inactive)
7,COc1cc(C2c3cc4c(cc3OC(NNc3ccccc3)C2C)OCO4)cc(OC)c1OC (centres undefined),47% (inactive)
8,O=C1c2cc([N+](=O)[O-])ccc2-c2cccc(F)c21,69% (inactive)
9,CCCCCCCCCCCC(=O)N(C)C,47% (inactive)
10,CCCCCCCCCCCC1=C(O)C(=O)C=C(O)C1=O,79% (active)
11,Cc1ccc(CSC(N)=Nc2ccccc2)cc1C,4% (inactive)
12,CCCCCCCCCCC1CCC(=O)O1 (centres undefined),22% (inactive)
13,O=[N+]([O-])c1cc(CCl)ccc1CCl,97% (active)
14,Nc1ccc2c(c1)C(=O)c1cccc(N)c1C2=O,97% (active)
15,CCCCCCCCCCNC(=O)OCC,68% (inactive)
16,CC1=C(C)Cc2c(O)ccc(O)c2C1,43% (inactive)
17,COc1ccc2c(c1)C(=O)c1ccccc1C2,42% (inactive)
18,CCC(=O)OCCn1c2nc(=O)[nH]c(=O)c-2nc2cc(C)c(C)cc21,73% (active)
19,O=C(OCCN1CCCCCC1)C(c1ccsc1)C1CCCCC1 (centres undefined),0% (inactive)
20,Oc1c(Br)cc(Br)cc1C1CCCCC1,39% (inactive)

row,Structure (SMILES),growth inhibition
1,CC1(C)[C@@H]2CC[C@]1(C)[C@H](OC(=O)CSC#N)C2,24% (inactive)
2,S=C(N/N=C(/c1ccccc1)c1ccccn1)N1CCCCCC1,3% (inactive)
3,Cc1ccc2[nH]c3c(C)c4cc[n+](C)cc4c(C)c3c2c1,49% (inactive)
4,CNC(=O)OCc1c(COC(=O)NC)c(-c2ccc(-c3ccccc3)cc2)n(C)c1C,-14% (inactive)
5,COc1ccccc1/C=C1\Sc2scc(-c3cccc([N+](=O)[O-])c3)[n+]2C1=O,96% (active)
6,O=[N+]([O-])c1ccc2c(c1)C(N1CCN(CCO)CC1)Cc1ccc(F)cc1S2 (centres undefined),-1% (inactive)
7,Cc1ccc(CCC2=CCCc3c2ccc2ccccc32)cc1,40% (inactive)
8,O=[N+]([O-])c1cccc2nccc(NCCCO)c12,27% (inactive)
9,Cc1ccc(-n2cc(-c3ccc(Cl)cc3)c(C#N)c2N)cc1,56% (inactive)
10,Cc1ccc(S/N=C\c2ccccc2O)cc1,17% (inactive)
11,O=C(O)C1OC1(c1cccc(Cl)c1)c1ccccc1Cl (centres undefined),25% (inactive)
12,NC(=S)N/N=C\c1nccc2ccccc12,27% (inactive)
13,Clc1cccc(C(Nc2nncs2)Nc2nncs2)c1Cl,47% (inactive)
14,O=C(OCC=C1CCCC1)c1cc([N+](=O)[O-])cc([N+](=O)[O-])c1,87% (active)
15,O=C(Nc1ccccc1)C(=O)C(C(=O)c1ccccc1)C(c1ccccc1)c1ccccc1 (centres undefined),2% (inactive)
16,N#CN1C2CCC1CC(=O)C2,-43% (inactive)
17,COc1ccccc1C(=O)OCC1CCCN2CCCCC12 (centres undefined),97% (active)
18,CCNc1nnc(CSc2nc(-c3ccccc3)c(-c3ccccc3)[nH]2)s1,4% (inactive)
19,O=C1c2ccccc2-c2n[nH]c3cccc1c23,88% (active)

# — PubChem BioAssay (NCI)
